# GoLoco inh red – RGS12 GoLoco-Gai1 interaction inhibition. Gai1:RGS12 GoLoco peptide FP, rhodamine, 10 min. Potency, µM (series often up to 61.6 µM), without a hit: at the highest dose activity, negative = inhibition, usual class: inhibitors. 230,000 tested, 0.44% active; active means well fitted inhibition curve with a large enough effect, not every such curve was filed as active; inactive means no such curve, though single readings can be large or run the other way; further: nearly all actives have a fitted effect of over 30% in size
# Tb PFK block – T. brucei PFK enzyme inhibition. O15648. T. brucei PFK, ADP-Glo luminescence. Potency, µM (top dose mostly 57.5 µM), without a hit: at the highest dose activity, negative = inhibition, usual class: inhibitors. 330,000 tested, 0.17% active. AID 485367;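 further: 0% = uninhibited 1x PFK enzyme wells and -100% = no-enzyme wells; nearly all actives have a fitted effect of over 60% in size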
# Target sequence (O15648 whole entry, looked up): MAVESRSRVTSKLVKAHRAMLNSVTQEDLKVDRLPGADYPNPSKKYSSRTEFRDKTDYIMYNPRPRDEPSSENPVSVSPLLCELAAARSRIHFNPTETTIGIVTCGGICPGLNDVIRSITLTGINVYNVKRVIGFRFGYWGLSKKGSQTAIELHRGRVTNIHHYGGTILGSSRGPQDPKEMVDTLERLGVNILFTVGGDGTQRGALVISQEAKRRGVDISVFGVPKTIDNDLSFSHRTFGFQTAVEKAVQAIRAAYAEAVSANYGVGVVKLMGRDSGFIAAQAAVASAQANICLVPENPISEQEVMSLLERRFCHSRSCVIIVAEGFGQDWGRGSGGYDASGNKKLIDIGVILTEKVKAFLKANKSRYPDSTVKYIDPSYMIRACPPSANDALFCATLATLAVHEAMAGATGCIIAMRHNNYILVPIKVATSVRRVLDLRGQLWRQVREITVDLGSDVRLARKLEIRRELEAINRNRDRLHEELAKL
#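 Activity is normalized to no-enzyme wells (full inhibition) and 1.25 nM enzyme wells (no inhibition). Reaction: 0.5 mM F6P, 0.1 mM ATP, 45 min RT, ADP-Glo luminescence; concentration-response curves fitted and classed by quality.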
# IMPase Li cell – cell-permeable IMPase inhibitors with lithium potentiation. 210,000 tested, 0.35% active. CHO-M1 cells, IP1 TR-FRET (IP-One), carbachol + lithium. Potency, µM (highest dose often 59.4 µM), without a hit: at the top dose activity, negative = IMPase inhibition, usual class: inhibitors;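 further: IP1 builds up when IMPase is blocked and the TR-FRET signal falls; plate controls were basal vehicle for no effect and high inhibitor control for full effect; nearly all actives have a fitted effect of over 50% in size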
#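 Test compounds were applied to CHO-M1 cells previously cultured for 16–30 h at 2000 per well. A small lithium amount accompanied them; after 30 min at 37C, IP1 was quantified by TR-FRET.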
# MBNL1-CUG inh – MBNL1-poly(CUG) RNA binding inhibition. Q9NR56. Potency, µM (top dose mostly 57.5 µM), for the others: top-dose activity change, negative = inhibition, hits mostly inhibitors. 280,000 tested, 0.036% active. AID 2675. TR-FRET MBNL1-His/biotin-(CUG)12 binding, 665/545 ratio; active means well fitted inhibition curve with a large enough effect in the signal ratio, with a control signal flat, not every such curve was filed as active; inconclusive means small, poorly fitted or top-dose-only effect, or effect the other way, or a change in a side signal; inactive means no such curve, though single readings can be large or run the other way; the % refers to the signal ratio
#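 Compound titration spanned 92 nM–58 uM against the MBNL1-His/biotin-(CUG)12 complex. After 60 min at room temperature with 5 nM streptavidin-XL665 and 0.055 ng/ul terbium anti-His, ratiometric 665/545 nm emission (Ex 340 nm) normalized to controls.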
# NPSR antagonist – neuropeptide S receptor (human) antagonism, cAMP; 220,000 tested, 1% active; Q6W5P4; Potency, µM (titrated, usually from 38.3 µM), without a hit: at the highest dose activity change, negative = inhibition, usual class: inhibitors; CHO-NPSR cells, cAMP TR-FRET, antagonist mode; further: nearly all actives have a fitted effect of over 50% in size
# * marks the source's active call; other numbers are inactive results; ? = inconclusive; / = not tested or not shown; ! = not active in a repeat; [ ] = remark or other dose. Shown is part of a subset that was picked to be rich in hits. Unless noted, the call rests on the fitted dose curve; in most records, active means well fitted curve in the direction sought with a large enough effect; inconclusive means small, poorly fitted or top-dose-only effect, or another doubt; inactive means no such curve, though single readings can be large; an effect the other way counts as inactive or inconclusive. Unless noted, on the % scale 0 is the no-effect control and ±100 the full control effect; potency means the concentration at half of the fitted maximal effect.
SMILES,GoLoco inh red,Tb PFK block,IMPase Li cell,MBNL1-CUG inh,NPSR antagonist
COc1ccc(C(=NNc2ccccc2C(=O)O)c2ccc(OC)cc2)cc1,5.7%,5.4%,12.6%,?,7.94µM*
COC1=CC(=O)C(C(=O)c2ccccc2)=CC1=O,6.31µM*,/,16.8%,/,/
Cc1ccc2cc3c(N)c4c(C)ccc(C)c4nc3nc2c1,17.8µM*,11.7%,30.7%,-3.4%,-11.2%
CCOC(=O)c1c(C)n(-c2ccc(C)cc2)c2c(C(C(C)=O)C(=O)O)c(Br)c(O)c(O)c12 (stereo not drawn),-18.0%,?,49.5%[38.3 µM],-1.7%,10µM*
Cn1ncc(Br)c1NC(=O)c1ccco1,/,-9.6%,/,-10.4%,/
CCOc1ccc(OCC(=O)c2c(O)c3ccccc3oc2=O)cc1,-18.9%,-10.8%,-6.3%[38.3 µM],2.8%,-2.7%[46.1 µM]
COC(=O)CCC(=O)OC1(C)C(=O)C=C2C=C(C3CC3)N(CC(C)C)C=C2C1=O (stereo not drawn),3.55µM*!,2.6%,10.6%,0.6%,4.5%
CC1Cc2ccccc2N1C(=O)CSc1nnc(NC(=O)Cc2cccs2)s1 (stereo not drawn),84.0%,-17.0%,25.2%[38.3 µM],9.2%,12.6µM*
Cc1cccc(CN2CCN(CC(=O)N3CCCC3)C2=O)c1,8.0%,-4.0%,14.9%[38.3 µM],1.7%,4.3%[46.1 µM]
COc1cc2c(C#N)c(N3CCCC3)nc(N)c2c(N)n1,6.4%,1.4%,/,?,-18.2%
C#CCn1cc(/C=N/NC(=O)COc2cccc3cccnc23)c2ccccc21,0.794µM*,-7.8%,-0.5%,/,10.6%
O=C(C#Cc1cccc([N+](=O)[O-])c1)c1ccccc1,-4.9%,-11.4%,44.1%[38.3 µM],3.4%,3.16µM*
CCN1C(=O)[C@H]2[C@H]3CN=C(SC)N3[C@@](CC)(C(=O)OC)[C@H]2C1=O,/,4.6%,/,/,/
Cc1cccc2cc(C#N)c(SCC(=O)NCc3cccs3)nc12,29.2%,-4.4%,7.94µM*,/,7.94µM*
CCOc1ccc(S(=O)(=O)Nc2cccc(C(=O)NCCCN3CCCC3=O)c2)cc1,/,-5.6%,/,/,/
Cc1cccc2cc(C#N)c(SCC(=O)NNC(=O)Cc3ccccc3)nc12,17.9%,-4.6%,?,5.8%,-7.8%[46.1 µM]
Cc1ccc2nc(-c3ccc(NC(=O)CCS(=O)(=O)c4ccccc4)cc3)sc2c1,17.1%,0.0%,12.6µM*,106.1%,12.1%
C/C(=N\NC(=O)C1CC1)c1ccc(OC(F)F)cc1,/,1.3%,/,0.7%,/
COc1ccc(C(Cl)=C(c2ccc(OC)cc2)c2ccc(OC)cc2)cc1,10.5%,-2.2%,8.4%,0.4%,7.94µM*
CCCN1C(=O)C2(C(C(=O)c3ccc(C)o3)=C(O)C(=O)N2CCCN2CCOCC2)c2ccccc21 (stereo not drawn),-12.9%,0.2%,10µM*,5.2%,18.7%[46.1 µM]
COc1ccc(C(=O)Nc2ccccc2C(=O)Nc2ccccc2C(=O)O)cc1,/,3.4%,/,-10.7%,/
CCCCn1c(/C=C/c2ccco2)nc2ccccc21,184.5%,-14.4%,10.7%,11.7%,-23.1%[46.1 µM]
COc1ccc(O)c(/C=N/Nc2nc(Nc3ccccc3)nc(-n3nc(C)cc3C)n2)c1,-10.4%,0.2%,0.7%[38.3 µM],-5.8%,1.26µM*
O=c1oc2ccccc2c2c1C(c1ccc(Cl)cc1)Nc1ccc3ccccc3c1-2 (stereo not drawn),4.3%,2.3%,19.8%[38.3 µM],-5.0%,?
COc1ccc(/[N+]([O-])=C/c2ccco2)cc1,/,-0.6%,/,/,/
SMILES,GoLoco inh red,Tb PFK block,IMPase Li cell,MBNL1-CUG inh,NPSR antagonist
N#CCCn1c(=O)c(-c2ccc(F)cc2)nc2cnc(Oc3cccc(Cl)c3)nc21,-2.5%,/,8.91µM*,/,/
COc1ccc(Br)cc1CNc1ccc(O)cc1,20µM*,-4.8%,14.0%[38.3 µM],?,-16.5%[46.1 µM]
CCC(C)C(=O)N1c2ccccc2C(=C2SC(C(=O)OC)=C(C(=O)OC)S2)C(=S)C1(C)C (stereo not drawn),-5.2%,-6.1%,19.5%,7.4%,10µM*
OCC1(Cc2ccc(F)cc2)CCCN(CCc2ccccc2)C1 (stereo not drawn),/,0.6%,/,2.2%,/
COc1ccc(/C=C/C(=O)N(C)C2(C)CCS(=O)(=O)C2)cc1 (stereo not drawn),/,-10.4%,/,/,/
O=C1C=CC2=C3c4cc(O)c(O)cc4C[C@]3(O)COC2=C1,0.251µM*,/,49.7%,/,/
Cn1nccc1NC(=O)Nc1cccc([N+](=O)[O-])c1,7.4%,-10.4%,/,?,9.2%
CS(=O)(=O)c1nc(-c2ccc(Br)cc2)cc(-c2ccccc2)c1C#N,5.4%,6.9%,-29.7%[38.3 µM],22.0%,7.94µM*
CCOC(=O)c1c(C)[nH]c(C)c1S(=O)(=O)N(C)CC(=O)Nc1cccc(C)n1,/,-2.7%,/,-1.3%,/
Cn1c(=Nc2ccc(N3CCOCC3)cc2)ccc2ccccc21,0.316µM*,0.0%,33.3%[38.3 µM],?,4.1%[46.1 µM]
CCN(CC)c1ccc(NC(=O)CCCCCN2C(=O)c3ccccc3C2=O)cc1,22.4µM*,-2.5%,11.7%[38.3 µM],11.4%,-17.8%[46.1 µM]
COc1ccc2c(c1OC)C(=O)N(c1nc(SC)n[nH]1)C2=O,/,0.2%,/,18.8%,/
CCOC(=O)c1c(C)[nH]c(C(=O)CN2CCOCC2)c1C,3.3%,/,2.3%[38.3 µM],-6.4%,-10.7%[46.1 µM]
N#CC(C#N)=C1C=CC=CN1/C(=C\c1ccccc1Cl)C(=O)c1ccccc1,41.1%,-23.1%,9.6%,8.1%,7.94µM*
Cc1cccc2cc(C#N)c(SCC#N)nc12,10.4%,-11.3%,14.1µM*,70.1%,?
C=C(C)C(=O)OC1(C(F)(F)F)Oc2cc(C)ccc2NC1=O (stereo not drawn),-0.7%,-1.5%,-6.1%[38.3 µM],-0.4%,10µM*
CC[C@H]1C/C=C\Cc2ccccc2[C@@H](C(=O)C[C@@H](O)CC(C)=O)OC1=O,/,0.0%,/,/,/
CCOC(=O)C1(CCOc2ccccc2)CCN(Cc2ccncc2)CC1,1.9%,-2.9%,5.0%,-6.7%,2.2%
COC(=O)[C@@H]1[C@@H](C#N)C2(c3ccccc3-c3ccccc32)N(c2ccc(Cl)cc2)N1C#N,6.5%,1.3%,12.0%,13.8%,10µM*
CC[C@@]1(O)C(=O)COc2c1cc1n(c2=O)Cc2c-1nc1cccc(C(C)C)c1c2[Si](C)(C)C,40.5%,/,-23.8%,/,/
Cc1cc(N)c2cc(OCCOc3ccc4nc(C)cc(N)c4c3)ccc2n1,2.2%[14.2 µM],/,20.7%,/,/
Cc1ccc(O)c(-c2cc(-c3ccccc3F)[nH]n2)c1,-6.1%,0.9%,44.2%[38.3 µM],3.8%,?
CC(C)(C)C(=O)N1CCN(c2ccc([N+](=O)[O-])cc2-n2cccc2)CC1,6.9%,-5.3%,/,?,-58.1%
